Data from PubChem BioAssay AID652154 (Broad Institute, 2013).
“And” between values parts separate entries of the source, which are not always exact repeats. Identical values can stand only once. Out of some 360,000 compounds screened, about 4,200 (1.2%) were called active.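 The calls were made as follows: active = mean replicate inhibition at least 60% with every replicate also reaching 60%; inconclusive = only one of the two criteria is met; inactive = mean below 60% and not all replicates reaching 60%.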 The sample as a whole holds a higher share of actives than the screen did. More than one record can exist for a structure, and the calls need not agree.

Assay: inhibitors of PAX8-driven TPO luciferase reporter, primary screen, RMG-I cells, single concentration (AID 652154);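 also: luciferase light reporting Pax8 driven TPO promoter activity; plate controls were median of neutral control wells for no effect and mitoxantrone controls for full effect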
Details: SteadyGlo, 24 h, at 12.6 µM, stronger effect = higher value

Row | SMILES | inhibition
1 | COC(=O)C[C@@H]1CC[C@H]2[C@H](COc3ccc(NC(=O)c4ccccc4F)cc3C(=O)N2C)O1 | 9.97% (inactive)
2 | COc1ccc(C(=O)Nc2cccc(S(C)(=O)=O)c2)cc1 | -14.4% (inactive)
3 | Cc1cccc(-c2ccc([C@@H]3[C@H]4CN(C(=O)c5ccccc5)CC(=O)N4[C@H]3CO)cc2)c1 | 23.1% (inactive)
4 | COc1cccc(/C=N/Nc2cc(C)nc(-c3ccccc3O)n2)c1O | 90.5% (active)
5 | Cc1ccc(S(=O)(=O)N(C)C[C@@H]2Oc3c(NC(=O)c4ccncc4)cccc3C(=O)N([C@@H](C)CO)C[C@@H]2C)cc1 | 1.41% (inactive)
6 | O=C(C[C@H]1CC[C@@H]2[C@H](COC[C@@H](O)CN2Cc2cc(F)cc(F)c2)O1)NC1CCC1 | 4.75% (inactive)
7 | CCCC#Cc1cnc2c(c1)C(=O)N([C@@H](C)CO)C[C@@H](C)[C@@H](CN(C)C(=O)c1ccccc1)O2 | 8.32% (inactive)
8 | Cn1cnc(S(=O)(=O)N2C[C@@H]3N[C@H](C2)C3c2ccc(-c3ccccc3F)cc2)c1 (some centres not stated) | 77.5% (active) and 26.1% (inactive)
9 | COc1ccc2nc3n(c(=O)c2c1)-c1ccc(Cl)cc1C(=O)NC3Cc1ccccc1 (configuration not stated) | 82.6% (active)
10 | C[C@H]1CN([C@@H](C)CO)C(=O)Cc2cc(NS(=O)(=O)c3cccs3)ccc2O[C@@H]1CN(C)Cc1ccc(Oc2ccccc2)cc1 | -11% (inactive)
11 | O=C(C[C@H]1CC[C@@H]2[C@H](COC[C@H](O)CN2S(=O)(=O)c2ccc(Cl)cc2)O1)N[C@@H]1CCN(Cc2ccccc2)C1 | 32.3% (inactive)
12 | Cc1cccc(-c2nc3ccc(C(=O)NCCN4CCN(C)CC4)cc3nc2-c2cccc(C)c2)c1 | 50.9% (inactive)
13 | COc1cccc(-c2ccc3n(c2=O)C[C@H]2[C@H](CO)[C@@H](C(=O)N4CCCCC4)N(C)[C@@H]32)c1 | 10.3% (inactive)
14 | CC(C)NC(=O)N1C[C@@H]2[C@H](c3ccccc31)[C@H](CO)N2C(=O)c1ccccn1 | -13.7% (inactive)
15 | C[C@H]1CN([C@@H](C)CO)C(=O)c2cccc(NC(=O)c3ccncc3)c2O[C@H]1CN(C)C | -1.05% (inactive)
16 | O=C(NS(=O)(=O)c1cccs1)[C@H]1O[C@@H](n2ccc(=O)[nH]c2=O)[C@H](O)[C@@H]1O | -7.69% (inactive)
17 | O=C(C1CC1)N1CCCCN2[C@H](C1)[C@@H](c1ccc(-c3cccc(F)c3)cc1)[C@@H]2CO | 4.79% (inactive)
18 | C[C@@H]1CCCCO[C@H](CN(C)Cc2ccncc2)[C@@H](C)CN([C@H](C)CO)C(=O)c2cc(NC(=O)CCCN(C)C)ccc2O1 | -4.23% (inactive)
19 | Cc1sc2ccccc2c1CNC[C@H]1O[C@@H](n2ccc(=O)[nH]c2=O)[C@H](O)[C@@H]1O | 3.61% (inactive)
20 | Cc1ccc(NC(=O)c2nc[nH]c2C(=O)N[C@@H](CCCCNC(=O)OC(C)(C)C)C(=O)OC(C)(C)C)cc1 | 64% (active)
21 | COc1cc(/C=N/NC(=O)c2ccc(N3CCCC3=O)cc2)ccc1O | 86.3% (active)
22 | CCS(=O)(=O)Nc1ccc2c(c1)C(=O)N(C)[C@H]1CC[C@H](CC(=O)N[C@@H]3CCN(Cc4ccccc4)C3)O[C@H]1CO2 | -7.99% (inactive)
23 | C[C@H]1CN([C@@H](C)CO)C(=O)Cc2cc(NC(=O)Nc3cccc4ccccc34)ccc2O[C@@H]1CN(C)C | -5.56% (inactive)

Row | SMILES | inhibition
24 | CCCC(O)(CCC)C(=O)NN(C(=O)CCl)c1cccc(C)c1 | 76.1% (active)
25 | Cc1ccccc1S(=O)(=O)N1CC[C@H]2[C@H](CO)Nc3ccc(-c4cccc(F)c4)cc3[C@H]21 | -9.62% (inactive)
26 | CCCNC(=O)Nc1ccc2c(c1)C(=O)N(C)[C@H]1CC[C@H](CC(=O)NC3CCC3)O[C@H]1CO2 | -6.66% (inactive)
27 | CC=Cc1ccc2n(c1=O)C[C@@H]1[C@@H](CO)[C@H](C(=O)N[C@@H](C)c3ccccc3)[C@H]2N1Cc1ccncc1 (mixture of isomers) | -0.758% (inactive)
28 | C/C=C/c1ccc([C@H]2[C@@H](CO)N(C(=O)CN(C)C)C23CN(C(=O)C2CCCC2)C3)cc1 | -21.3% (inactive)
29 | O=C(O)C(=Cc1ccc([N+](=O)[O-])cc1)CCc1ccccc1 | 8.95% (inactive)
30 | O=C(Nc1ccccc1F)N1[C@H](CO)[C@H]2c3ccccc3NC[C@H]21 | -4.34% (inactive)
31 | C[C@H](O)C#Cc1ccc2c(c1)O[C@@H](CN(C)Cc1cncnc1)[C@H](C)CN([C@H](C)CO)S2(=O)=O | 8.97% (inactive)
32 | CCN1CCN(CCNC(=O)c2ccc(/C=C3/Sc4ccccc4N(Cc4cccc(C)c4)C3=O)cc2)CC1 | 84.9% (active)
33 | COc1ccc(CNC(=O)CCCn2nc(C)c([N+](=O)[O-])c2C)cc1 | 2.46% (inactive)
34 | Cn1cnc(CCNC(=O)[C@H]2[C@H](CO)[C@H]3Cn4c(cccc4=O)[C@H]3N2C(=O)Nc2ccccc2)c1 | -6.72% (inactive)
35 | C[C@H](NC(=O)C[C@H]1C=C[C@H](NS(=O)(=O)c2cccc(F)c2)[C@@H](CO)O1)c1ccccc1 | -17.2% (inactive)
36 | COCCNC(=O)C[C@H]1CC[C@H](NS(=O)(=O)c2ccc(C)cc2)[C@@H](CO)O1 | -3.36% (inactive)
37 | C[C@H](CO)N1C[C@H](C)[C@H](CN(C)Cc2ccc(Oc3ccccc3)cc2)Oc2c(NC(=O)CCCCCC(=O)Nc3ccccc3N)cccc2C1=O | 9.67% (inactive)
38 | COc1ccc(CN2C(=O)C(CC(=O)NCc3cccc4ccccc34)CC(C(=O)N3CCOCC3)=C2C)cc1 (configuration not stated) | -99.8% (inactive)
39 | C[C@@H]1CN([C@H](C)CO)C(=O)Cc2cc(NC(=O)C3CC3)ccc2O[C@H]1CN(C)Cc1ccc(Cl)c(Cl)c1 | 11.3% (inactive)
40 | C[C@H]1CCCCO[C@H](CN(C)CC2CCCCC2)[C@@H](C)CN([C@@H](C)CO)C(=O)c2cc(NS(=O)(=O)c3ccc(Cl)cc3)ccc2O1 | 68.9% (active)
41 | COc1ccc(C#Cc2ccc3c(c2)[C@]2(C(=O)N3)[C@H](c3ccccc3OCCO)N3[C@H](c4ccccc4)[C@H](c4ccccc4)OC(=O)[C@H]3[C@@H]2C(=O)N2CCCCCCC2)cc1 | 0.581% (inactive)
42 | COc1ccccc1NC(=O)N[C@H]1C=C[C@@H](CC(=O)N[C@@H](C)c2ccccc2)O[C@@H]1CO | 4.41% (inactive)
43 | O=C(c1cccc(F)c1)N1CCCCN2[C@H](CO)[C@@H](c3ccc(-c4cncnc4)cc3)[C@H]2C1 | -27.3% (inactive)
44 | C[C@@H]1CN([C@H](C)CO)C(=O)c2cc(NC(=O)Nc3ccc(C(F)(F)F)cc3)ccc2O[C@@H](C)CCCCO[C@@H]1CN(C)Cc1ccc(C(F)(F)F)cc1 | -27.4% (inactive)
45 | C[C@@H]1CCCCO[C@H](CN(C)S(C)(=O)=O)[C@@H](C)CN([C@H](C)CO)C(=O)c2cc(NS(=O)(=O)c3ccc(Cl)cc3)ccc2O1 | 7.33% (inactive)
46 | C[C@@H]1CN([C@@H](C)CO)C(=O)Cc2cc(NC(=O)Nc3ccc(C(F)(F)F)cc3)ccc2O[C@H]1CN(C)Cc1ccc(C(=O)O)cc1 | -5.6% (inactive)

Row | SMILES | inhibition
47 | Cc1ccc(-c2cnc3c(c2)C(=O)N([C@H](C)CO)C[C@H](C)[C@@H](CN(C)C(=O)c2cccc(F)c2)O3)cc1 | 6.03% (inactive)
48 | CN(c1cccc(NC(=O)c2ccc(CN3CCc4ccccc4C3)cc2)c1)S(C)(=O)=O | 72.6% (active)
49 | C[C@H]1CN([C@@H](C)CO)C(=O)Cc2cc(NC(=O)Nc3ccc4c(c3)OCO4)ccc2O[C@H]1CN(C)Cc1ccc(C(=O)Nc2ccccc2N)cc1 | 37.5% (inactive)
50 | O=C(c1cccnc1)N1CC2(C1)[C@@H](c1ccccc1)[C@H](CO)N2C(=O)C1CCC1 | -5.13% (inactive)
51 | COc1ccc(-c2cc(C(=O)NCCCN3CCCC3=O)c3ccccc3n2)cc1OC | 2.26% (inactive)
52 | CN(C)C(=O)c1ccc(-c2ccc(C3[C@@H]4CN(C(=O)Nc5ccccc5)C[C@H]3N4)cc2)cc1 (some centres not stated) | 5.13% (inactive)
53 | Cc1ccc(-c2csc(NC3OC(=O)c4ccccc43)n2)cc1 (configuration not stated) | 92.3% (active)
54 | Cc1ccc(/C=N/NC(=O)COc2ccccc2-c2ccccc2)cc1 | 87.7% (active)
55 | O=C1/C(=C\c2ccc([N+](=O)[O-])cc2)CS(=O)(=O)C/C1=C/c1ccc([N+](=O)[O-])cc1 | 122% (active)
56 | C=CCC[C@@H](Cc1ccc(F)cc1)C(=O)OC[C@@H](C)NC(=O)[C@H](CC=C)CC(=O)N(CCO)Cc1ccccc1 | 31.4% (inactive)
57 | CO[C@H]1CN(C)C(=O)c2ccc(NC(=O)CC(F)(F)F)cc2OC[C@@H](C)N(C(=O)c2ccccc2F)C[C@@H]1C | -20.3% (inactive)
58 | O=C(NNC(=S)NC(=O)c1cn(-c2ccccc2)nc1-c1ccccc1)c1ccncc1 | -7.23% (inactive)
59 | COc1ccc(N(C)C(=O)CCS(=O)(=O)c2cccc3nsnc23)cc1 | 1.7% (inactive)
60 | CO[C@H]1CN(C)C(=O)c2ccc(NC(=O)Nc3c(C)noc3C)cc2OC[C@@H](C)NC[C@H]1C | -5.2% (inactive)
61 | C[C@H](CO)N1C[C@H](C)[C@H](CN(C)Cc2ccncc2)Oc2ccc(NS(=O)(=O)c3ccc(F)cc3)cc2CC1=O | 6.06% (inactive)
62 | Fc1ccc(/C=N/n2c(COc3ccccc3)n[nH]c2=S)cc1 | -9.55% (inactive)
63 | Cc1noc(C)c1NC(=O)Nc1ccc2c(c1)C(=O)N([C@@H](C)CO)C[C@@H](C)[C@H](CN(C)C(=O)Nc1ccc(C(F)(F)F)cc1)OCCCC[C@@H](C)O2 | -4.84% (inactive)
64 | COc1ccc(NC(=O)N(C)C[C@@H]2Oc3ccc(NC(=O)CCCN(C)C)cc3CC(=O)N([C@H](C)CO)C[C@H]2C)cc1 | 2.7% (inactive)
65 | Cn1cnc(S(=O)(=O)N2C[C@@H]3N[C@H](C2)C3c2ccc(/C=C/c3ccccc3)cc2)c1 (some centres not stated) | -2.85% (inactive) and -1.61% (inactive)
66 | COc1ccc(NC(=O)N(C)C[C@H]2Oc3ccc(NS(=O)(=O)c4ccc(C)cc4)cc3C(=O)N([C@@H](C)CO)C[C@H]2C)cc1 | 2.38% (inactive)
67 | Cc1onc(-c2ccccc2)c1C(=O)NNC(=S)NC(=O)c1ccc(F)cc1 | 69.8% (active)
